Screening results (PubChem)
TRHR enhancer: TRH receptor (human) allosteric enhancement; TRHR cells, fluo-8 calcium fluorescence, EC20 TRH enhancement; actives 0.66% (n = 360,000); enhancement, % at 2 µM; P34981; in the data active = enhancement above about 30%
Target sequence (P34981 whole entry, looked up): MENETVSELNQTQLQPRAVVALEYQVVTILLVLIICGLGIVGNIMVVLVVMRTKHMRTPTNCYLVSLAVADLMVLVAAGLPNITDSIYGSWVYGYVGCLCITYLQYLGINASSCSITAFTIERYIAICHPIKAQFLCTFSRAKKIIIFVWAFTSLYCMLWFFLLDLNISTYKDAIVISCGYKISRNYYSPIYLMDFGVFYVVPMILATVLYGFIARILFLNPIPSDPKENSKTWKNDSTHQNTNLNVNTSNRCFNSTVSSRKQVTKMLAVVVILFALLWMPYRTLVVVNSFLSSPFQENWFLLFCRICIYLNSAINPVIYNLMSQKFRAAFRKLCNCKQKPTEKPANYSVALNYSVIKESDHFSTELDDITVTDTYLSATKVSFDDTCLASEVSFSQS
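TRHR-expressing cells loaded with fluo-8 calcium dye were read kinetically (ex 480/em 530) during compound addition, then stimulated with an EC20 of TRH (10 nM final). Enhancement of the Gq-mediated intracellular calcium response was scored.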
D1 PAM: human D1 dopamine receptor positive modulation; HEK293 TREx D1 cells, calcium flux, dopamine EC20 potentiation; P21728; actives 0.036% (n = 360,000); potentiation, % at 10 µM; AID 504651; in the data active = potentiation above about 30%
D1 agonist: human D1 receptor agonism | P21728 | HEK293 T-REx D1 cells, calcium flux, agonist mode | activation, % at 2 µM | actives 1% (n = 360,000) | AID 504660
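Tetracycline-induced HEK293 TREx D1 cells, force-coupled to calcium signalling, were dye-loaded with a no-wash calcium kit. Compound was pin-added after a 10 s baseline. Fluorescence was read kinetically at 1 cycle/s for 180 s, with calcium rises flagged as agonism.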
D1 antagonist: human D1 dopamine receptor antagonism; P21728; actives 3.2% (n = 360,000); activity change, negative = inhibition, % at 10 µM; AID 504652; HEK293 TREx D1 cells, calcium flux, dopamine EC80; stronger effect = lower value; in the data active = activity change below about -30%
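Cells carrying a force-coupled, tetracycline-inducible human D1 receptor report calcium flux. Each well gets a 10 s baseline, compound with 180 s monitoring, then an EC80 dopamine stimulus with a second 180 s kinetic read.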
TRHR agonist: agonists of human TRH receptor; TRHR cells, calcium flux fluo-8, FDSS agonist mode; AID 493084; actives 0.18% (n = 360,000); activation, % at 2 µM; P34981
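TRHR-expressing cells, plated overnight in medium with 10% serum, were loaded with fluo-8 calcium dye at room temperature. After a 10 s baseline, library compound was pin-added and calcium release was recorded kinetically (ex 480/em 530) as agonist response.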
Numbers stand for hits; 0 = inactive; - = no result given; ! = repeats disagree. Compounds with a hit are over-represented: about 4.7% of the library has one in this group of screens. Cut-off read from the data, not from the text of the source, unless noted: active = activation above about 30%; inactive = the rest.

SMILES	TRHR enhancer	D1 PAM	D1 agonist	D1 antagonist	TRHR agonist
CC(NC(=O)CN(c1ccc(Cl)cc1Cl)S(=O)(=O)c1ccccc1)c1ccccc1 (stereo unspecified)	0	0	0	0	0
Cc1ccc(NC(=S)NCc2ccc3c(c2)OCO3)cc1C	0	0	0	0	0
O=C(COCc1cc(-c2ccc3c(c2)OCO3)on1)Nc1cc(Cl)ccc1O	0	0	0	0	0
N#Cc1c(N)n(CCNC(=O)c2cccs2)c2nc3ccccc3nc12	0	0	0	0	0
O=C(CN(Cc1ccc(Cl)cc1)C(=O)c1csnn1)NCc1ccccc1	0	-	0	0	0
CC(C)Cn1c(CN2C(=O)c3ccccc3C2=O)nc2ccccc2c1=O	30	0	0	0	0
O=C(Nc1ccc(OC(F)(F)F)cc1)N1CCN(c2ccnc3cc(Cl)ccc23)CC1	0	0	0	-40.5	0
Cc1ccc2cccc(OCCOCCOc3ccccc3Br)c2n1	0	0	0	0	0
CCCCN1C(=O)/C(=C/C=C2\N(C)c3ccccc3C2(C)C)SC1=S	0	0	67.4	0	0
CC(C)(C)c1ccc(-c2nc(S(=O)(=O)c3ccccc3)c(N3CCOCC3)o2)cc1	0	0	0	0	0
Cc1ccc(-c2nc(CN3CCCC(C(=O)N4CCOCC4)C3)c(C)o2)cc1 (stereo unspecified)	0	0	0	-34	0
CNC(=O)c1c(NC(=O)c2ccc(S(=O)(=O)N3CCCC3)cc2)sc2c1CCN(C(C)C)C2	0	0	88.7	0	46.5
CC(=O)C1=C(C)N(Cc2ccccc2)C(=O)N[C@H]1CCc1ccccc1	0	0	0	-31	0
Cc1nn2cnc3sc4c(c3c2nc1=O)CCCC4	0	0	0	-86	0
COc1ccc(/C=C(/C#N)c2nc(-c3ccc(-c4ccccc4)cc3)cs2)cc1	0	0	0	0	0
O=C(CC(c1ccccc1)c1ccccc1)Nc1ncn[nH]1	0	0	0	-36	0
CCc1ccc(C2C(C(=O)Nc3ccccc3OC)=C(C)Nc3c(C(=O)Nc4ccc(C)cc4)cnn32)cc1 (stereo unspecified)	0	0	0	0	0
Cc1ccc(C(=O)OCC(=O)Nc2ccccc2Cl)c(O)c1	0	0	0	0	0
CCN(Cc1ccccc1)Cc1nnnn1Cc1ccccc1	0	0	0	-72.6	0
Cc1ccc(SCC(=O)Nc2ccc3oc(-c4cccc(Cl)c4)nc3c2)cc1	0	0	0	0	0
COc1ccc(Cn2c(=O)c3oc4ccccc4c3n(Cc3cccc(C(F)(F)F)c3)c2=O)cc1	0	0	0	0	0
CN(CC1CCOCC1)C(=O)c1ccc2nc(Cc3cccc(Cl)c3)oc2c1	0	0	0	0	0
Cc1ccc(C(=O)Nc2c(C(=O)Nc3ccc(C)c(C)c3)sc3nc(C)cc(C)c23)cc1	0	0	0	0	0
O=C(NCCn1cc(SCc2ccccc2F)c2ccccc21)c1cccs1	0	0	0	0	0
Cc1cccc(N2CCN(C(=O)c3sc4nc5n(c(=O)c4c3C)CCC5)CC2C)c1 (stereo unspecified)	0	0	0	0	0
SMILES	TRHR enhancer	D1 PAM	D1 agonist	D1 antagonist	TRHR agonist
CCOc1cc(CNCCc2ccccc2)ccc1OCC(=O)NC(C)(C)C	0	0	122.2	0	0
CCCCCOc1ccc(Cn2c(=O)oc3ccccc32)cc1	0	0	0	0	0
COCCCNc1oc(-c2ccc(COc3ccccc3C)o2)nc1C#N	0	0	0	0	0
CCn1nc(C)cc1C(=O)NC1CC(C)(C)Cc2c1cnn2-c1cccc(F)c1 (stereo unspecified)	0	0	0	-64	0
CC(C)N1CCc2c(sc(NC(=O)c3ccc(S(=O)(=O)N4CCOCC4)cc3)c2C(N)=O)C1	0	0	0	0	0
CC(=O)Nc1ccc(NC(C)=O)s1	0	0	0	-34	0
CC(C)(C)n1cnnc1Sc1ncccc1[N+](=O)[O-]	0	0	0	-32	0
CCN(CC)S(=O)(=O)c1cc(-c2onc(C)c2C)ccc1OC	0	0	0	0	0
Cc1ccc(C(=O)N[C@@H](C)CN2C3=NC[C@H](C(C)C)N3C[C@H]2Cc2ccc(O)cc2)cc1Br	0	0	0	-57	0
O=C(COc1ccc(F)cc1)Nc1c(C(=O)N2CCC(N3CCCCC3)CC2)oc2ccccc12	0	0	0	-35	0
CN(C)c1ccc2c3c(cccc13)C(=O)N(c1ccccc1)C2=O	0	0	0	0	0
CC(O)CN(C)CC/C=C1/c2ccccc2CSc2ccccc21 (stereo unspecified)	0	0	30.3	-71.5	0
Cn1cnnc1SCC(=O)Nc1ccc(C#N)cc1	0	0	0	-37	0
COc1ccc(OCCOC(=O)c2cc(S(=O)(=O)N3CCOCC3)c(Cl)cc2Cl)cc1	0	0	0	0	0
Cn1cc(S(=O)(=O)N2CCOCC2)cc1C(=O)Nc1cccc(C#N)c1	0	0	0	0	0
CCOC(=O)c1ccc(NC(=O)c2c(NCc3cccc(OC)c3OC)sc3c2CCC3)cc1	0	0	0	0	0
CN(C)CCCN(C(=O)COc1ccccc1)c1nc2cc3c(cc2s1)OCO3	0	0	36	0	0
CN1CCN(CC(=O)N2CCn3c4c(c5cc(C6CCCCC6)ccc53)CCCC42)CC1 (stereo unspecified)	0	0	0	-38	0
COc1cc(/C=N/NC(=O)CCN2CCCCC2)ccc1O	34	0	0	0	0
COc1ccc(-n2cc(CN3CCC(OC)CC3)c(-c3cccc(F)c3)n2)cc1	0	0	0	0	0
O=C(Nc1ccc(Br)cc1)C1CCN(S(=O)(=O)c2cccc3nsnc23)CC1	0	0	0	-33	0
CC1Cc2cc(S(=O)(=O)NCc3ccc(N(C)C)cc3)ccc2N1C(=O)C1CCC1 (stereo unspecified)	45	0	0	0	0
Cc1ccc(NC(=O)Nc2ccccc2CC[N+](=O)[O-])cc1	0	0	0	-32	0
Cc1cc(C)c(-n2nnnc2SCC(=O)c2cccs2)c(C)c1	0	0	0	-42	0
COc1ccc(C2/C=C\CN(S(=O)(=O)c3ccc4ccccc4c3)CC(=O)N2Cc2ccc(F)cc2)cc1 (stereo unspecified)	0	0	0	0	0
SMILES	TRHR enhancer	D1 PAM	D1 agonist	D1 antagonist	TRHR agonist
Cc1nn2c(-c3cccc(NC(=O)c4ccco4)c3)nnc2c2ccccc12	0	0	0	0	0
O=C(Nc1ccc(Cc2ccncc2)cc1)C1CCC(N2C(=O)C3CCCCC3C2=O)CC1 (stereo unspecified)	0	0	0	-38.6	0
COc1ccccc1N1CCN(c2ncnc3onc(C)c23)CC1	0	0	0	0	0
CN(C)C(=O)N1CCC(C(=O)NCc2ccc(F)cc2)CC1	0	0	0	0	0
CC(NC(=O)c1ccco1)C(=O)N1CCN(c2ccccc2)CC1 (stereo unspecified)	0	0	0	0	0
Cc1nn2c(-c3cccc(NC(=O)c4ccc(Cl)cc4)c3)nnc2c2ccccc12	42.2	0	0	0	0
